Data as given in PubChem BioAssay (NCATS).
Records with an inconclusive call do not appear. Unmarked numbers belong to inactive results. Activity calls are given as the source filed them. Calls come from the whole dose curve; as a rule, active = well fitted curve in the direction sought with a large enough effect; inconclusive = small, poorly fitted or top-dose-only effect, or another doubt; inactive = no such curve, though single readings can be large; an effect the other way counts as inactive or inconclusive.

What follows are compounds tested against Rap guanine nucleotide exchange factor 3 (Homo sapiens) (UniProt O95398) (assay: Counterscreen qHTS for antagonist of cAMP-regulated guanine nucleotide exchange factor 3 (EPAC1) (AID 1645888;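 note: fluorescence loss as bound BODIPY-GDP is released from Rap1B; % of control where 0% means no effect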)). Details: Rap1B-BODIPY-GDP nucleotide exchange, fluorescence; series mostly up to 154 µM; activity change, negative = inhibition: at the top concentration.
How it was run: (§1)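 Rap1B–BODIPY-GDP (250 nM) with 50 uM GDP; compounds pin-transferred to 9.74 nM–152 uM final (activator) or from 7.32 nM upwards (inhibitor). Fluorescence Ex/Em 480/540 nm read at 5 and 30 min, then after adding cAMP or buffer, at room temperature.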

Chain of Rap guanine nucleotide exchange factor 3 (Homo sapiens) (O95398 whole entry, looked up): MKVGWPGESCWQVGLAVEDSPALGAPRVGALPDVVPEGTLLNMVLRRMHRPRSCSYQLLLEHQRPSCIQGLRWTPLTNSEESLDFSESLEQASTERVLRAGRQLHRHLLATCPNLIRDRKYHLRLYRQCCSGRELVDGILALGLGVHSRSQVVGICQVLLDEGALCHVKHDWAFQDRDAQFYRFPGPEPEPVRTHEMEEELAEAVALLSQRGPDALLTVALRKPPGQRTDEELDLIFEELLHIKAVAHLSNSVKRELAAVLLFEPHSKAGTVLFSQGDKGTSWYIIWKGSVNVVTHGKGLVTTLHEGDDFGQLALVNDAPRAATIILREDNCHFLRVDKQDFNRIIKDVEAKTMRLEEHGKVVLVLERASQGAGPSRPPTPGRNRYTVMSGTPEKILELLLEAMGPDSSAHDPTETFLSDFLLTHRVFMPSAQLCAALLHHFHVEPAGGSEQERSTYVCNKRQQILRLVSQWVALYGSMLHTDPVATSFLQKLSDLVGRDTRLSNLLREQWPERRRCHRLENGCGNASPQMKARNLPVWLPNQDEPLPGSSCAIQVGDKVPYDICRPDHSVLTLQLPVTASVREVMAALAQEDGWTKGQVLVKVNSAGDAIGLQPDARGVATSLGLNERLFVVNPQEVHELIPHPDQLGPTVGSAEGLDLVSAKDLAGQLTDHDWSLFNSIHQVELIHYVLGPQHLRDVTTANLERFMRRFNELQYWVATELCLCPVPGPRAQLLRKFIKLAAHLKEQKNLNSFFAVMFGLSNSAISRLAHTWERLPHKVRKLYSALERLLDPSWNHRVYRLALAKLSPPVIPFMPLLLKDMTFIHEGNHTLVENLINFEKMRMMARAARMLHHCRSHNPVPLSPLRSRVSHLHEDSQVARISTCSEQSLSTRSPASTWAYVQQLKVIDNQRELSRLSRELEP

Row | Structure (SMILES) | activity change, negative = inhibition
1 | COc1ccccc1[C@@]1(C)ON(c2ccccc2C(F)(F)F)C1=O | -9.33%
2 | FC(F)(F)C1=Nc2cccc3cccc(c23)N1 | -3.41%
3 | O=C(NC1CC1)C1CCN(S(=O)(=O)c2cc([N+](=O)[O-])ccc2Cl)CC1 | 22.4%
4 | Cc1ccccc1C(=O)Nc1ccccc1N1CCCCC1 | -1.03%
5 | Cc1cccc(NC(=O)CNC(=O)CCc2nc3sc4c(c3c(=O)[nH]2)CCCC4)c1C | 4.42%
6 | O=C(CSc1nnc(-c2ccco2)c(-c2ccco2)n1)c1ccccc1 | 6.21%
7 | C/C(=N/NS(=O)(=O)c1ccc(C(C)(C)C)cc1)c1ccc2c(c1)OCO2 | -17.7% [at 30.8 µM]
8 | CN1CCc2nc3sc(C(=O)C45CC6CC(CC(C6)C4)C5)c(N)c3cc2C1 | 18.7%
9 | COCCNc1nc(Oc2cccc(F)c2)c2sccc2n1 | 6.38%
10 | CCN1CC=C2C(C#N)=C(N)C(C#N)(C#N)C(CCc3ccccc3)C2C1 (stereo not drawn) | 98.3%
11 | CCCCOC(=O)CCn1c(=S)oc2ccccc21 | -15.5%
12 | CC(C)=CCc1c(O)cc(O)c2c1OC(c1ccc(O)cc1)CC2=O (stereo not drawn) | -0.348%
13 | CC(C)C[C@H]1COCCS(=O)(=O)N1Cc1ccc(Cl)c(Cl)c1 | -4.43% [at 30.8 µM]
14 | CCC(C)(C)c1ccc(Oc2ccc(N)cc2)cc1 | -20%
15 | O=C(NC1(O)C(=O)c2ccccc2C1=O)c1ccccc1 | 23%
16 | C=Cc1ccc(CC2(C)C(=O)Nc3ccc(Cl)cc32)cc1 (stereo not drawn) | -14.8% [at 30.8 µM]
17 | Cc1cc2c(C)nc(N/N=C/c3ccc(F)cc3)nc2o1 | -2.65%
18 | Cc1cc(C)c2c(CN3CCC(C)CC3)cc(=O)oc2c1 | 10.9% [at 30.8 µM]
19 | Cn1c(=O)c2c(nc(NCCc3ccccc3)n2CC(=O)NCCc2ccccc2)n(C)c1=O | 7.57%
20 | CCCCC(=O)N(C)c1c(CC)nc2c(OCc3ccc(C(F)(F)F)cc3)cccn12 | -15.6% [at 30.8 µM]

Row | Structure (SMILES) | activity change, negative = inhibition
21 | CC(C)=CCC[C@H](C)C[C@@H]1Cc2[nH][nH]c(=O)c2[C@H](c2ccc(F)cc2)O1 | 2.58%
22 | CCCCn1c(N)c(N(CCOC)C(=O)c2ccc(-c3ccc(C(C)=O)cc3)o2)c(=O)[nH]c1=O | -9.14%
23 | O=c1cc(CN2CCN(S(=O)(=O)c3cccc(Cl)c3)CC2)c2ccc(O)cc2o1 | 14.1%
24 | O=C1NC[C@H](Cc2ccc(O)cc2)N(C[C@@H]2CCCN2C[C@H](Cc2ccc(O)cc2)N2C[C@H](Cc3ccccc3)N(CC3CCCCCC3)C(=O)C2=O)C1=O | -7.27%
25 | CCCCC1CC2=C(C(=O)OC(C)(C)O2)C(c2ccc(Cl)cc2)O1 (stereo not drawn) | -9.04%
26 | COc1cc(/C=C/C(=O)c2ccc3c(c2)OCCO3)cc(Br)c1OCC(=O)N(C)C | 11.8%
27 | CCOc1ccccc1NC(=O)C1COc2ccccc2O1 (stereo not drawn) | -12.5%
28 | CCOc1ccc(S(=O)(=O)Nc2nc3ccccc3nc2-n2ccc(=NC(=O)c3cccs3)cc2)cc1 | -32.1%
29 | COc1cc(NC(=O)c2ccccc2NS(=O)(=O)c2ccc(Cl)s2)cc(OC)c1 | -29.4%
30 | O=[N+]([O-])c1ccc(C=NNc2ccc(S(=O)(=O)O)cc2)cc1 | -18.7% [at 30.8 µM]
31 | Cc1cc2c(N)cccc2nn1 | 21.3%
32 | Cc1cc(NC2=CC(=O)C(=O)c3ccccc32)no1 | 19%
33 | N#C/C(=C(/O)c1ccccc1F)c1nc2cc(C(F)(F)F)ccc2s1 | 14.7% [at 30.8 µM]
34 | C/C=C\C=C/C(=O)Nc1cccc(C2=NOC3(C2)C[C@H](C(N)=O)N(C(=O)c2ccc(OC)cc2)C3)c1 (stereo partly drawn) | 28.3%
35 | O=C(O)c1ccc(N=N/C(=N\Nc2ccc(C(=O)O)cc2)c2ccccc2)cc1 | -1.23% [at 30.8 µM]
36 | CCCCn1nnnc1C(c1cc2ccccc2o1)N1CCN(c2ncccc2C#N)CC1 (stereo not drawn) | -7.87% [at 30.8 µM]
37 | CCCCc1ccc(NC(=O)CN2C(=O)C3CCCCC3C2=O)cc1 (stereo not drawn) | -27%
38 | COc1ccc(NC(=O)c2cccnc2NCCc2ccccc2)cc1 | -3.33%
39 | O=C(CN1C(=O)/C(=C2/SC(=S)N(CCS(=O)(=O)O)C2=O)c2ccccc21)Nc1cccc(Br)c1 | -10.4%

What follows are compounds tested against Rap guanine nucleotide exchange factor 3 (Homo sapiens) (UniProt O95398) (assay: Counterscreen qHTS for agonist of cAMP-regulated guanine nucleotide exchange factor 3 (EPAC1) (AID 1645889; note: nearly all actives have a fitted effect of over 40% in size; note: potency is the fitted concentration of half-maximal effect; for activation: % of control where 0% means no effect)). Details: EPAC1 Rap1B-BODIPY-GDP exchange, fluorescence; series mostly up to 154 µM; activation: at the top concentration.
How it was run: as §1

Row | Structure (SMILES) | activation | Potency
40 | O=C(CSc1nnc(-c2ccco2)c(-c2ccco2)n1)c1ccccc1 | 20.5% | –
41 | CCN1CC=C2C(C#N)=C(N)C(C#N)(C#N)C(CCc3ccccc3)C2C1 (stereo not drawn) | – | 5.62 µM (active)
42 | CCC(C)(C)c1ccc(Oc2ccc(N)cc2)cc1 | -28% | –
43 | Cc1cc(C)c2c(CN3CCC(C)CC3)cc(=O)oc2c1 | 22% [at 30.8 µM] | –
44 | Cn1c(=O)c2c(nc(NCCc3ccccc3)n2CC(=O)NCCc2ccccc2)n(C)c1=O | -0.296% | –
45 | CC(C)=CCC[C@H](C)C[C@@H]1Cc2[nH][nH]c(=O)c2[C@H](c2ccc(F)cc2)O1 | -21.5% | –
46 | O=[N+]([O-])c1ccc(C=NNc2ccc(S(=O)(=O)O)cc2)cc1 | 6.23% [at 30.8 µM] | –
47 | Cc1cc2c(N)cccc2nn1 | 26.1% | –
48 | COc1ccc(NC(=O)c2cccnc2NCCc2ccccc2)cc1 | 12.8% | –
